Screening results as filed in PubChem BioAssay.
The full list was thinned out, with hits kept by preference.
miR-122 inh: miR-122 sensor activation. Huh7 psiCHECK-miR122 Renilla luciferase sensor, 48 h. activation, % at 12.5 µM. actives 0.14% (n = 340,000). AID 623901;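 active = mean activation of 30% or more, with every replicate also reaching 30%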;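 note: higher luciferase signal means stronger suppression of miR-122 activity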
Large screens that a line does not name were inactive.

CO[C@H]1CN(C)C(=O)c2cc(NC(=O)c3ccc(F)cc3)ccc2OC[C@H](C)N(C)C[C@@H]1C	none
C[C@H]1CN([C@@H](C)CO)C(=O)c2cc(C#Cc3ccccc3F)cnc2O[C@@H]1CN(C)S(=O)(=O)c1ccccc1	none
CO[C@@H]1CN(C)C(=O)c2ccc(NC(=O)NC(C)C)cc2OC[C@H](C)NC[C@H]1C	none
COc1ccc(CN(C(=O)c2ccc(-c3ccccc3)[nH]2)C(C(=O)NCC2CCCO2)c2ccc(C)o2)cc1 (centres undefined)	none
CCC(=O)N(C)C[C@H]1Oc2cc(-c3cccnc3)ccc2S(=O)(=O)N([C@@H](C)CO)C[C@@H]1C	none
C[C@H](CO)N1C[C@H](C)[C@@H](CN(C)CC2CCOCC2)Oc2ncc(-c3cncnc3)cc2C1=O	none
COc1ccccc1C#Cc1ccc2c(c1)O[C@H](CN(C)Cc1cncnc1)[C@H](C)CN([C@@H](C)CO)S2(=O)=O	none
COc1cccc(NS(=O)(=O)c2c(C)cc(C)cc2C)c1	none
C[C@@H]1CN([C@@H](C)CO)C(=O)c2cc(-c3cncnc3)cnc2O[C@H]1CN(C)Cc1ccc(F)cc1	none
C[C@H](CO)N1C[C@H](C)[C@@H](CN(C)C(=O)Cc2ccccn2)Oc2ncc(/C=C/c3ccccc3)cc2C1=O	none
C[C@@H]1CN([C@@H](C)CO)C(=O)c2cc(-c3cccc(F)c3)cnc2O[C@H]1CN(C)S(C)(=O)=O	none
C/C=C/c1ccc2c(c1)O[C@H](CN(C)C(=O)c1cccnc1)[C@H](C)CN([C@H](C)CO)S2(=O)=O	none
COc1ccc(NC(=O)N(C)C[C@@H]2Oc3cc(C#CCC(C)C)ccc3S(=O)(=O)N([C@@H](C)CO)C[C@@H]2C)cc1	miR-122 inh 43
O=C(Nc1ccccc1F)N1CCCCN2[C@@H](CO)[C@@H](c3ccc(C#Cc4ccccc4)cc3)[C@@H]2C1	miR-122 inh 37.4
C[C@H](O)C#Cc1ccc2c(c1)O[C@H](CN(C)Cc1cncnc1)[C@@H](C)CN([C@H](C)CO)S2(=O)=O	none
C[C@@H]1CN([C@@H](C)CO)S(=O)(=O)c2ccc(-c3cncnc3)cc2O[C@@H]1CN(C)Cc1ccccn1	none
COc1ccc(-c2cnc3c(c2)C(=O)N([C@@H](C)CO)C[C@@H](C)[C@H](CN(C)Cc2ccccn2)O3)cc1	none
C[C@H]1CN([C@@H](C)CO)S(=O)(=O)c2ccc(-c3ccccc3)cc2O[C@H]1CN(C)Cc1ccccc1C(=O)O	none
CN1CCN(c2ccc(Cl)cc2NC(=O)c2ccc(S(=O)(=O)N3CCCCCC3)cc2)CC1	miR-122 inh 39.6
COc1cccc(NC(=O)N(C)C[C@H]2Oc3cc(-c4cccc(C(=O)N(C)C)c4)ccc3S(=O)(=O)N([C@@H](C)CO)C[C@H]2C)c1	none
Cc1ccccc1NCN1C(=O)C2C3C=CC(C3)C2C1=O (centres undefined)	miR-122 inh 33.6
COc1ccc(Oc2ccc(N/C=C3\CCCC3=O)cc2)cc1	miR-122 inh 35.9
COc1cccc(C#Cc2ccc3c(c2)O[C@@H](CN(C)S(=O)(=O)c2ccccc2F)[C@H](C)CN([C@@H](C)CO)S3(=O)=O)c1	none
CN1C(=O)c2cc(NC(=O)c3cccc(F)c3)ccc2OC[C@H]2O[C@@H](CC(=O)O)CC[C@H]21	miR-122 inh 53.3
C[C@H]1CN([C@@H](C)CO)S(=O)(=O)c2ccc(-c3ccncc3)cc2O[C@@H]1CN(C)Cc1cncnc1	none
C[C@@H]1CN([C@@H](C)CO)C(=O)c2cc(-c3cccc(F)c3)cnc2O[C@@H]1CN(C)Cc1ccncc1	none
C[C@H](CO)N1C[C@H](C)[C@H](CN(C)C(=O)c2cccnc2)Oc2cc(/C=C/c3ccccc3)ccc2S1(=O)=O	none
C[C@H](CO)N1C[C@H](C)[C@@H](CN(C)C(=O)C2CCC2)Oc2cc(C#CC(C)(C)O)ccc2S1(=O)=O	none
C[C@H]1CN([C@@H](C)CO)C(=O)c2cc(-c3ccccc3)cnc2O[C@H]1CN(C)C(=O)Nc1ccc2c(c1)OCO2	none
CCCNC(=O)N(C)C[C@@H]1Oc2cc(C#CCOC)ccc2S(=O)(=O)N([C@H](C)CO)C[C@@H]1C	none
CCn1nc(C)cc1-c1nnc(Sc2ncc([N+](=O)[O-])s2)n1C	miR-122 inh 44.9
C[C@@H]1CN([C@H](C)CO)C(=O)c2cc(C#CC3(O)CCCC3)cnc2O[C@@H]1CN(C)Cc1ccncc1	none
COc1cccc(/C=N/Nc2ccc([N+](=O)[O-])cn2)c1O	miR-122 inh 32.7
N#Cc1cccc(NC(=O)Nc2cccs2)c1	miR-122 inh 35.8
C[C@@H]1CN([C@@H](C)CO)C(=O)c2cc(C#CC3(O)CCCC3)cnc2O[C@@H]1CN(C)C(=O)C1CCCCC1	none
C[C@H](CO)N1C[C@H](C)[C@@H](CN(C)Cc2ccccc2)Oc2ncc(-c3cncnc3)cc2C1=O	none
COc1ccc(S(=O)(=O)Nc2cc3c4c(oc3c3ccccc23)CCCC4=O)cc1	none
C[C@@H]1CN([C@@H](C)CO)C(=O)c2cc(C#CCc3ccccc3)cnc2O[C@H]1CN(C)Cc1ccccn1	none
Cc1noc(C)c1S(=O)(=O)N(C)C[C@@H]1Oc2c(NC(=O)c3cnccn3)cccc2C(=O)N([C@@H](C)CO)C[C@@H]1C	none
CC(C)C#Cc1ccc2c(c1)O[C@@H](CN(C)Cc1ccccn1)[C@H](C)CN([C@@H](C)CO)S2(=O)=O	none
C[C@H](CO)N1C[C@H](C)[C@@H](CN(C)C(=O)c2cccnc2)Oc2ncc(/C=C/c3ccccc3)cc2C1=O	none
Cc1ccc(-n2c(Cc3ccccc3)n[nH]c2=S)cc1	miR-122 inh 41.0
C[C@@H]1CN([C@H](C)CO)C(=O)c2cc(Br)cnc2O[C@@H]1CN(C)C(=O)c1cccnc1	none
COc1cccc(NS(=O)(=O)c2cc(C)sc2C)c1	none
CC(C)CC#Cc1ccc2c(c1)O[C@@H](CN(C)C(=O)NC1CCCC1)[C@H](C)CN([C@@H](C)CO)S2(=O)=O	none
CNC[C@@H]1Oc2ncc(-c3ccc(C#N)cc3)cc2C(=O)N([C@H](C)CO)C[C@@H]1C	none
O=C(Nc1nc(-c2cc3ccccc3o2)cs1)c1ccc(S(=O)(=O)N2CCCC2)cc1	miR-122 inh 51.7
CO[C@H]1CN(C)C(=O)c2cc(NC(=O)Nc3ccc(Cl)c(Cl)c3)ccc2OC[C@H](C)NC[C@H]1C	miR-122 inh 51
NC(=O)C1CCN(C2=C(Cl)C(=O)c3ccccc3C2=O)CC1	miR-122 inh 70.1
C[C@@H]1CN([C@@H](C)CO)C(=O)c2cc(C#CC3CC3)cnc2O[C@@H]1CN(C)C	none
COc1ccc(C#Cc2ccc3c(c2)O[C@@H](CN(C)C(=O)CN2CCOCC2)[C@@H](C)CN([C@H](C)CO)S3(=O)=O)cc1	miR-122 inh 36
C[C@H](CO)N1C[C@H](C)[C@@H](CN(C)CC2CCCC2)Oc2ncc(C#Cc3cccc(F)c3)cc2C1=O	none
O=S(=O)(c1ccccc1F)N1CC[C@@H]2[C@@H](CO)Nc3ccc(-c4ccc(F)cc4)cc3[C@@H]21	none
C[C@@H]1CN([C@H](C)CO)C(=O)c2cc(-c3ccc(F)cc3)cnc2O[C@H]1CN(C)Cc1ccccn1	none
Cc1noc(C)c1NC(=O)N(C)C[C@@H]1Oc2ncc(C#CCC(C)C)cc2C(=O)N([C@H](C)CO)C[C@H]1C	none
Cc1ccc(S(=O)(=O)N(C)C[C@@H]2Oc3ncc(-c4cccc(F)c4)cc3C(=O)N([C@H](C)CO)C[C@@H]2C)cc1	none
C[C@@H]1CN([C@@H](C)CO)S(=O)(=O)c2ccc(C#Cc3cccnc3)cc2O[C@H]1CN(C)C(=O)C1CC1	none
